Bioassay records as filed in PubChem BioAssay.
The list is not random: actives were taken first. Their share in the collection is about 6.4%.
KinaseGlo FLuc – Kinase-Glo luciferase inhibition (counter-screen). 200,000 tested, 0.28% active. Q27757. Kinase-Glo luciferase, ATP luminescence, 8 min. AID 1379. Potency, µM (highest dose often 38.3 µM), inactives show top-dose activity change, negative = inhibition, hits mostly inhibitors; also: nearly all actives have a fitted effect of over 60% in size
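Inhibition of Kinase-Glo luciferase light generation was assessed at 10 uM ATP in pH 7.2 imidazole buffer, with luminescence measured after eight minutes at ambient temperature.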
RORg inh – blocks mouse ROR gamma transcriptional activity | P51450 | Drosophila S2 Gal4-RORgamma UAS-luciferase reporter, 20 h | Potency, µM (top dose mostly 53.6 µM), inactives show at the highest dose activity change, negative = inhibition, actives largely listed as inhibitors | 310,000 tested, 5.4% active | AID 2551; also: nearly all actives have a fitted effect of over 60% in size
Target sequence (P51450 whole entry, looked up, the tested form may be a part): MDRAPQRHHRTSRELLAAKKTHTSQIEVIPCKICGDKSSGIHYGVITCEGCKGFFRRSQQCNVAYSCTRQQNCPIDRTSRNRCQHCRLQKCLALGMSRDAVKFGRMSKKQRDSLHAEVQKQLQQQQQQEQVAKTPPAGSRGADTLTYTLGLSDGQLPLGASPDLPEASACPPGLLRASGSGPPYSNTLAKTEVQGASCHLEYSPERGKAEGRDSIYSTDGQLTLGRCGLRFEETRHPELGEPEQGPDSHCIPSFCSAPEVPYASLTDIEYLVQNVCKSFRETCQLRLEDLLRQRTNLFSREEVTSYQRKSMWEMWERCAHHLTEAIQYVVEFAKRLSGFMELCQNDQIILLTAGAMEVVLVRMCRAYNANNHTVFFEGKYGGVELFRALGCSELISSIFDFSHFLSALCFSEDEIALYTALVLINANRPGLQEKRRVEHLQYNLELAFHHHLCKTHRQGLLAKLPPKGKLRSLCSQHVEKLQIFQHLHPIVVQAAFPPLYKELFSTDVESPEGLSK
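Luciferase reporter read in Schneider cells carrying Gal4-RORγ (mouse) and UAS-Photinus luciferase; cells given compound 1 h before 700 uM copper sulfate induction, then incubated 20 h at ambient temperature.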
VP16 counter – Gal4-VP16 reporter inhibition counter-screen. Drosophila S2 Gal4-VP16 UAS-luciferase, luminescence, 20 h. 310,000 tested, 3.5% active. Potency, µM (doses to about 53.6 µM), inactives show at the top dose activity, negative = inhibition, most hits filed as inhibitors;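 also: Gal4-VP16 expression switched on by copper sulfate through the metallothionein promoter; nearly all actives have a fitted effect of over 50% in size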
* hit, by the source's call; ? = inconclusive; · = not tested or not shown; [ ] = another dose, or the depositor's remark. Calls follow the shape of the dose curve; as a rule, active = well fitted curve in the direction sought with a large enough effect; inconclusive = small, poorly fitted or top-dose-only effect, or another doubt; inactive = no such curve, though single readings can be large; an effect the other way counts as inactive or inconclusive. % is scaled to controls: 0 for no effect and ±100 for the full control effect; potency is read from the fitted curve at half-maximal effect.

SMILES	KinaseGlo FLuc	RORg inh	VP16 counter
O=C(CSc1nc2ccccc2[nH]1)Nc1ccc2c(c1)CCC2	2.3%	-14.3%	?
O=C(COc1ccccc1)Nc1nnc(S(=O)(=O)Nc2ccccc2)s1	·	5.7%	-5.3%
CCc1cc(=O)n2[nH]c(-c3ccccc3)c(-c3ccccc3)c2n1	·	?	-20.9%
COc1cccc(Oc2cn[nH]c2-c2ccc(O)cc2O)c1	-1.0%	?	?
CC1CCCCC1NC(=S)Nc1ccc(Cl)cc1Cl (stereo not drawn)	2.4%	3.55µM*	?
N#Cc1c(NC(=O)C2CC(Cl)=CCC2C(=O)O)sc2c1CCCC2 (stereo not drawn)	1.4%	11.7%	0.0%
CCCN1CCCC(c2cccc(S(C)(=O)=O)c2)C1 (stereo not drawn)	·	13.6%	-3.6%
Cc1ccc2nc(-c3ccc(NC(=O)CN(c4ccccc4C)S(C)(=O)=O)cc3)sc2c1	4.2%	18.4%	-0.6%
CCC(C)(C)NC(=S)Nc1ccc(-c2nc3ccc(C)cc3s2)cc1	-2.7%	8.3%	-15.5%
CCNC(=S)NNC(=O)c1cc(C2CC2)nc2ccccc12	-1.6%	0.708µM*	?
CCN1/C(=C\C(=S)Nc2ccccc2)Sc2ccccc21	0.7%	3.98µM*	?
CN1C(=S)SC(C)(NO)C1(C)C (stereo not drawn)	2.7%	15.8µM*	?
Cc1ccc(C(=O)NNC(=S)NC(=O)c2ccco2)cc1	-3.4%	-4.9%	-14.5%
Cc1ccc(SCCC(=O)NCCSCc2ccccc2C)cc1	·	-0.8%	-4.9%
COc1ccc(C2=Nn3c(nnc3-c3cccc(OC)c3OC)SC2)c(OC)c1	·	?	17.8µM*
CN(Cc1ccccc1)S(=O)(=O)c1ccc2[nH]c(=O)ccc2c1	·	-28.0%	11.4%
Nc1ccc(-n2cc(-c3ccccc3)[nH]c2=S)cc1	·	8.91µM*	?
Nc1nc2ccc(S(=O)(=O)N3CCCCC3)cc2s1	-1.2%	12.6µM*	?
COc1cccc(OCCn2cc(C=O)c3ccccc32)c1	·	40.7%	-7.8%
Cc1onc(-c2ccccc2)c1C(=O)N/N=C/c1cccc(O)c1	14.6%	2.3%	-10.0%
CC(C)NC(=O)c1onc(CSc2ccc(F)cc2)c1C(=O)O	2.9%	-2.3%	-5.0%
CCCCCCCCCCCCC/C=C\[C@@H](O)[C@@H](N)CO	-1.0%	5.8%	-3.2%
O=C(Nc1ccncc1)c1ccc2c(c1)C(=O)N(C1CCCCC1)C2=O	-1.4%	?	11.2µM*
CC(=O)OCOC(=O)CNc1ccccc1OCCOc1ccccc1NCC(=O)OCOC(C)=O	·	?	-0.1%
CC(C)(C)c1ccc(C(=O)N2CCCCCC2=O)cc1	1.1%	?	2.24µM*
SMILES	KinaseGlo FLuc	RORg inh	VP16 counter
COc1ccc(-c2ccnc3c(C(=O)O)cnn23)cc1	-1.8%	7.2%	15.5%
NC(=O)CC(NC(=O)c1cccc(Br)c1)c1ccc(N2CCC(Br)CC2)c([N+](=O)[O-])c1 (stereo not drawn)	·	35.3%	?
O=C(Nc1nc2ccc(F)cc2s1)c1ccccn1	11.2µM*	0.708µM*	1.58µM*
O=C(N/N=C/c1cn(-c2ccccc2)nc1-c1cc2ccccc2o1)c1ccncc1	0.1%	2.82µM*	4.47µM*
Cc1cccc(NC(=S)NCc2ccccc2Cl)c1C	·	5.01µM*	3.98µM*
CC1CCN(c2nc(-c3ccncc3)nc3ccccc23)CC1	-3.0%	11.2µM*	?
O=S(=O)(c1ccc(NC(=S)N/N=C/c2c3ccccc3cc3ccccc23)cc1)N1CCOCC1	1.1%	?	7.08µM*
COc1ccc(CCNC(=O)COC(=O)COc2ccc(C#N)cc2)cc1	-1.1%	-19.0%	-4.8%
Cc1cc(=O)n2nc(N3CCCC(C(=O)Nc4ccc(C)c(C)c4)C3)sc2n1 (stereo not drawn)	·	0.6%	-2.4%
COCCNC(=O)C1(C(F)(F)F)C/C(=C/CCO)CCCO1 (stereo not drawn)	·	-0.3%	-24.9%
C/C(=N\NC(=O)c1ccccc1)c1ccc(N2CCOCC2)cc1	13.9%	-0.7%	4.1%
COc1cc([N+](=O)[O-])cc(/C=N/NC(=O)C(O)(c2ccccc2)c2ccccc2)c1O	·	0.355µM*	0.891µM*
COc1ccc(-n2c(=O)c3ccccc3n(CC(=O)OCc3ccccc3)c2=O)cc1OC	5.6%	-11.1%	-1.3%
COc1ccc(Nc2cc(C)nc3ccc(OC)cc23)cc1	·	-21.4%	-2.3%
O=C(CCSCCc1ccccn1)Nc1ccc(Cc2ccncc2)cc1	3.4%	2.8%	-6.5%
CN1/C(=C\C(=S)NC(=O)c2ccc([N+](=O)[O-])cc2)C(C)(C)c2ccccc21	-4.3%	3.55µM*	3.98µM*
Cc1nn(C)c(C(=O)NN)c1Cl	-1.5%	11.2µM*	-4.6%
Cc1nc2ccccc2c(=O)n1/N=C/c1c(O)ccc2oc3c(c12)CCCC3	-4.7%	?	?
CC(C)Oc1ccc(CCC(=O)N/N=C/c2ccc3c(c2)OCO3)cc1	·	-12.3%	-6.5%
CCN(CC)S(=O)(=O)c1ccc(C(=O)NCc2ccc3[nH]c4c(c3c2)CCCC4)cc1	1.9%	24.2%	2.7%
COc1ccc(C(=O)CSc2nnc3ccccn23)cc1OC	-2.4%	20.1%	21.6%
COc1ccc(CCNC(=O)CCC(=O)N2CCOc3ccc(Cl)cc32)cc1OC	·	26.7%	4.7%
Cc1cccc(NC(=O)c2ccc([N+](=O)[O-])s2)c1C	2.3%	-33.8%	?
CC1CCc2nc(NC(=O)c3cc(C(C)(C)C)nn3C)sc2C1 (stereo not drawn)	·	-12.7%	-10.6%
Cc1cc(C)cc(-n2cc(C(=O)O)c(=O)cc2C)c1	-3.0%	25.3%	8.8%
SMILES	KinaseGlo FLuc	RORg inh	VP16 counter
Cn1c(N)c(C(=O)COC(=O)CC(NC(=O)c2ccccc2Cl)c2ccccc2)c(=O)n(C)c1=O (stereo not drawn)	-2.4%	8.2%	-14.7%
O=C(O)CSc1nnc(-c2cccc(S(=O)(=O)N3CCOCC3)c2)n1-c1cccc(Cl)c1	·	2.7%	-5.7%
Nc1nonc1-n1nnc(C(=O)N/N=C/c2ccncc2)c1CSc1ccccc1	·	0.0%	?
CC(=O)c1cccc(NS(=O)(=O)c2ccc(N/C=C\C(=O)c3ccc(F)cc3)cc2)c1	-0.4%	23.2%	7.5%
CCn1c2ccccc2c2cc(/C=N/NC(=O)c3ccncc3)ccc21	-4.9%	8.91µM*	?
CC(CCc1ccccc1)NC(=O)c1ccc(NC(=O)c2ccccc2)cc1 (stereo not drawn)	·	2.82µM*	?
COc1ccc2[nH]c(C)c(CCNC(=S)Nc3ccc(F)cc3)c2c1	2.4%	3.98µM*	3.55µM*
CCn1c(-c2cc(Cl)ccc2OC)n[nH]c1=S	2.1%	6.31µM*	?
CC1CCCN(Cc2ccc(OCc3ccccc3)cc2)C1 (stereo not drawn)	·	-25.6%	-8.9%
CCOc1cc(/C=N/O)ccc1OCc1ccc(F)cc1	-2.4%	8.4%	-20.7%
COc1cccc(-c2nn(-c3ccccc3)cc2C(=O)n2nnc3ccccc32)c1	-5.9%	?	4.0%
Cc1ccc(-c2nn(CCC(=O)NN3CCOCC3)c(=O)c3ccccc23)cc1	·	-10.2%	10.5%
Cc1nc2ccccn2c1C(=O)N/N=C/c1cc(C)n(-c2ccc(Br)cc2)c1C	2.3%	11.2µM*	?
Cc1ccc(Nc2c(-c3ccccn3)nc3cc(C)ccn23)cc1	-3.4%	12.6µM*	?
